Data: the supplement of paper PMC12282887
± gives the standard deviation of the averaged measurements.

Columns and labels:
Assay in all cases: promoter activity interaction Z-score (Lux/OD deviation from empty-vector control); higher = stronger promoter induction by the compound
[1] = test system: E. coli BW25113 micFp lux reporter; conditions: 13.9 µg/ml
How it was run: (§1)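 OD600 and luminescence of E. coli BW25113 reporter cultures (40 µl LB Lennox, 384-well plates, 37°C) were measured every 30 min for 12 h. Integration ran over 0–8 h for wild type or 1–9 h for deletion strains, and wells with growth below 10% of the median were dropped. The score is the Z-transformed residual of growth-normalised luminescence fitted against a control.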

[2] = test system: E. coli BW25113 ompFp lux reporter
How it was run: as §1

[3] = test system: E. coli BW25113 robp lux reporter
How it was run: as §1

[4] = test system: E. coli BW25113 soxSp lux reporter
How it was run: as §1

[5] = test system: E. coli BW25113 tolCp lux reporter
How it was run: as §1

[6] = 1.7 µg/ml, genetic background: wild type
[7] = 1.7 µg/ml, genetic background: ΔmarA
[8] = 1.7 µg/ml, genetic background: Δrob
[9] = 1.7 µg/ml, genetic background: ΔsoxS
[10] = 3.5 µg/ml, genetic background: wild type
[11] = 3.5 µg/ml, genetic background: ΔmarA
[12] = 3.5 µg/ml, genetic background: Δrob
[13] = 3.5 µg/ml, genetic background: ΔsoxS
[14] = 6.9 µg/ml, genetic background: wild type
[15] = 6.9 µg/ml, genetic background: ΔmarA
[16] = 6.9 µg/ml, genetic background: Δrob
[17] = 6.9 µg/ml, genetic background: ΔsoxS
[18] = 13.9 µg/ml, genetic background: wild type
[19] = 13.9 µg/ml, genetic background: ΔmarA
[20] = 13.9 µg/ml, genetic background: Δrob
[21] = 13.9 µg/ml, genetic background: ΔsoxS

SMILES: NC(=O)c1cc[n+](CC2=C(C(=O)[O-])N3C(=O)[C@@H](NC(=O)[C@@H](c4ccccc4)S(=O)(=O)O)[C@H]3SC2)cc1 [Cefsulodin]
- promoter activity interaction Z-score ([1]; genetic background: Δrob): -0.0142 ± 0.099
- promoter activity interaction Z-score ([1]; genetic background: ΔsoxS): -0.324 ± 0.022
- promoter activity interaction Z-score [2, 6]: 0.0922 ± 0.034
- promoter activity interaction Z-score [2, 7]: -0.437 ± 0.1
- promoter activity interaction Z-score [2, 8]: 0.00718 ± 0.63
- promoter activity interaction Z-score [2, 9]: -0.453 ± 0.23
- promoter activity interaction Z-score [2, 10]: 0.101 ± 0.094
- promoter activity interaction Z-score [2, 11]: 0.0789 ± 0.37
- promoter activity interaction Z-score [2, 12]: -0.19 ± 0.099
- promoter activity interaction Z-score [2, 13]: -0.294 ± 0.097
- promoter activity interaction Z-score [2, 14]: 0.254 ± 0.0045
- promoter activity interaction Z-score [2, 15]: -0.42 ± 0.15
- promoter activity interaction Z-score [2, 16]: -0.561 ± 0.17
- promoter activity interaction Z-score [2, 17]: -0.258 ± 0.67
- promoter activity interaction Z-score [2, 18]: 2.4 ± 0.66
- promoter activity interaction Z-score [2, 19]: 1.43 ± 0.62
- promoter activity interaction Z-score [2, 20]: 1.29 ± 0.045
- promoter activity interaction Z-score [2, 21]: 0.329 ± 1.2
- promoter activity interaction Z-score [3, 6]: 0.353 ± 0.3
- promoter activity interaction Z-score [3, 7]: -0.684 ± 0.45
- promoter activity interaction Z-score [3, 8]: -0.402 ± 0.66
- promoter activity interaction Z-score [3, 9]: -0.564 ± 0.41
- promoter activity interaction Z-score [3, 10]: 0.22 ± 0.28
- promoter activity interaction Z-score [3, 11]: -0.459 ± 0.031
- promoter activity interaction Z-score [3, 12]: -0.153 ± 0.28
- promoter activity interaction Z-score [3, 13]: -0.0266 ± 0.11
- promoter activity interaction Z-score [3, 14]: 0.775 ± 0.033
- promoter activity interaction Z-score [3, 15]: -1.06 ± 0.66
- promoter activity interaction Z-score [3, 16]: -0.421 ± 0.63
- promoter activity interaction Z-score [3, 17]: -0.255 ± 0.017
- promoter activity interaction Z-score [3, 18]: -0.0503 ± 0.35
- promoter activity interaction Z-score [3, 19]: -0.32 ± 0.51
- promoter activity interaction Z-score [3, 20]: -0.936 ± 0.25
- promoter activity interaction Z-score [3, 21]: -1.59 ± 0.21
- promoter activity interaction Z-score [4, 6]: 0.243 ± 0.14
- promoter activity interaction Z-score [4, 7]: 0.0161 ± 0.021
- promoter activity interaction Z-score [4, 8]: 0.337 ± 0.44
- promoter activity interaction Z-score [4, 9]: -0.145 ± 0.16
- promoter activity interaction Z-score [4, 10]: 0.223 ± 0.013
- promoter activity interaction Z-score [4, 11]: 0.0152 ± 0.069
- promoter activity interaction Z-score [4, 12]: 0.186 ± 0.38
- promoter activity interaction Z-score [4, 13]: 0.0422 ± 0.085
- promoter activity interaction Z-score [4, 14]: 0.195 ± 0.0077
- promoter activity interaction Z-score [4, 15]: -0.0335 ± 0.17
- promoter activity interaction Z-score [4, 16]: 0.0477 ± 0.44
- promoter activity interaction Z-score [4, 17]: -0.0923 ± 0.35
- promoter activity interaction Z-score [4, 18]: 0.167 ± 0.16
- promoter activity interaction Z-score [4, 19]: -0.302 ± 0.11
- promoter activity interaction Z-score [4, 20]: -0.117 ± 0.011
- promoter activity interaction Z-score [4, 21]: -0.0117 ± 0.15
- promoter activity interaction Z-score [5, 6]: 0.715 ± 0.94
- promoter activity interaction Z-score [5, 7]: -0.256 ± 0.052
- promoter activity interaction Z-score [5, 8]: 0.191 ± 0.14
- promoter activity interaction Z-score [5, 9]: -1.1 ± 0.63
- promoter activity interaction Z-score [5, 10]: -0.195 ± 0.71
- promoter activity interaction Z-score [5, 11]: -0.0142 ± 0.11
- promoter activity interaction Z-score [5, 12]: 0.0051 ± 0.65
- promoter activity interaction Z-score [5, 13]: -0.229 ± 0.0049
- promoter activity interaction Z-score [5, 14]: 0.976 ± 0.34
- promoter activity interaction Z-score [5, 15]: -0.562 ± 0.45
- promoter activity interaction Z-score [5, 16]: -0.0786 ± 0.68
- promoter activity interaction Z-score [5, 17]: -0.444 ± 0.1
- promoter activity interaction Z-score [5, 18]: -0.259 ± 0.34
- promoter activity interaction Z-score [5, 19]: -0.283 ± 0.28
- promoter activity interaction Z-score [5, 20]: -0.0472 ± 0.28
- promoter activity interaction Z-score [5, 21]: -0.088 ± 0.34
